In PubChem BioAssay (NCI) one finds growth data, which are given here for eleven molecules.

“And” between values parts separate entries of the source, which are not always exact repeats. Equal values may be shown once. About 83,000 compounds went through this panel and 20% of them were active in at least one assay; those are over-represented in the sample as a whole.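 Negative percent growth values reflect cell death: -40 means 40% of the cells present at the start died, and -100 means all died.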 The source made the active and inactive calls. Rule for the calls: active = growth percent below 10; inactive = the rest.

This assay concerns HL-60(TB) leukemia. Put plainly: NCI-60 one-dose screen, 48 h (100 = growth as untreated, 0 = no growth, -100 = all killed). As to conditions: 10 µM unless noted.
Turning to `COC(=O)[C@]12CC[C@@H](C)[C@H](C)[C@@H]1C1=CC[C@@H]3[C@@]4(C)C(C=O)=C[C@@](C)(COC(C)=O)[C@@H]4[C@H](O)C[C@@]3(C)[C@]1(C)CC2`, the growth was -24.7% (active).

For `CCN(CC)CCNc1cc(-c2cccc(OC(F)(F)F)c2)nc2ccc(N3CCCC3)cc12`, the growth is -55.4% (active) and -26.1% (active) and 12.6% (inactive).

For the molecule `O=C1c2ccccc2CN1c1ccccc1`, the growth was 75.1% (inactive).

Regarding `FC(F)(F)c1ccc(-c2cn3nc(-c4c[nH]c5ccc(Br)cc45)sc3n2)cc1`, the growth was 96.9% (inactive).

For the molecule `COc1ccccc1-n1cnc(N)c1C(=O)c1cc(OC)c(OC)c(OC)c1`, the growth was 10.9% (inactive).

For the molecule `O=C1/C(=C/c2ccccc2Br)COc2ccc(O)c(O)c21`, the growth was -9.04% (active).

In the case of `O=C(c1ccccc1)c1ccc(Cl)c([N+](=O)[O-])c1`, the growth is 40.8% (inactive).

`CN1CCN(Cn2nc(-c3cc(F)c(Cl)cc3Cl)n(/N=C/c3ccc(N(C)C)cc3)c2=S)CC1`: the growth was 83.1% (inactive).

For `CCC1=C[C@@H]2CN(C1)Cc1c([nH]c3ccccc13)[C@@](C(=O)OC)(c1cc3c(cc1OC)N(C=O)[C@H]1[C@@](O)(C(=O)OC)[C@H](OC(C)=O)[C@]4(CC)[C@@H]5C[C@@H]5CN5CC[C@]31[C@@H]54)C2`, the growth was -19.4% (active).

As to `Cc1nn(-c2ccccc2)c2nc(C)n(-c3ccc(Br)cc3)c(=O)c12`, the growth is -5.26% (active).

For `CCCCCCCCCCCCCCCCCCNC(=O)[C@H]1CSC(c2cccs2)N1` (stereo partly specified), the growth was -67.5% (active).
